TROY signal inh – TROY signaling inhibition; Q293 LMP1-TROYcd NF-kB luciferase reporter, 4 h; inhibition, % at 10 µM; 360,000 compounds, 0.98% hits;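 active means compounds whose plate-normalised and pattern-corrected inhibition of the luciferase reporter signal at the single screening dose is 50% or more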
TWEAK Fn14 block – blocks TWEAK-Fn14 interaction in a reporter cell assay; TWEAK-stimulated Fn14 reporter cells, luciferase luminescence, 8 h; inhibition, % at 10 µM; 360,000 compounds, 2% hits; AID 1159606; in the data active means inhibition above about 50%
MITF act – MITF TRPM1 promoter activation in melanoma cells. SK-MEL-5 TRPM1-promoter luciferase, 24 h; % of positive control, neutral wells = 0. activation, % at 12.5 µM. 300,000 compounds, 0.75% hits. AID 588334;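 active means mean activation of at least 80% with every replicate also reaching 80%; inconclusive means mean reaches 80% but some replicate falls short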;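 further: 0% = neutral control wells and 100% = parthenolide positive control wells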
LMP1 NFkB inh – inhibitors of Epstein-Barr LMP1-induced NF-kappaB reporter; LMP1-induced NF-kappaB luciferase reporter cells, luminescence; inhibition, % at 12.5 µM; 350,000 compounds, 0.69% hits; AID 504558; in the data active means inhibition above about 41%; inconclusive means no clear call, values can overlap the other calls;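 further: 0% = neutral control wells and 100% = reference inhibitor control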
LGR2 inh – blocks bursicon-induced cAMP signaling via Drosophila LGR2; inhibition, % at 9.99 µM; HEK293 LGR2, CRE-luciferase, bursicon-stimulated, 4 h; AID 720647; 380,000 compounds, 0.35% hits;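 active means drop in luminescence signal, shown as inhibition above about 50% in the replicate tests, limit read from the data, passing the limit was not always enough; inconclusive means probably only some replicates passing the limit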;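 further: agonist challenge used bursicon conditioned medium at about half maximal strength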
TRPM1 prom inh – MITF TRPM1 promoter inhibition in SK-MEL-5 cells; AID 488899; 330,000 compounds, 0.83% hits; inhibition, % at 12.5 µM; SK-MEL-5 TRPM1 promoter luciferase, 24 h;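 active means mean inhibition across replicates of 60% or more, whatever share of single replicates reaches that level; inconclusive means some that reach 60%, reason not given; inactive means mean inhibition across replicates below 60%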
The depositor's hits bear a star; ? = inconclusive; · = no result given. Shown are actives, neighbours in structure and some others; about 3% of the full set was active somewhere.

SMILES	TROY signal inh	TWEAK Fn14 block	MITF act	LMP1 NFkB inh	LGR2 inh	TRPM1 prom inh
COc1ccccc1N(/N=C1\Sc2ccccc2C1=O)C(C)=O	78*	79*	·	-3	·	12
Cc1snc2sc(C(=O)c3ccc(Br)cc3)c(N)c12	-82	-23	88*	-26	·	-86
COc1ccccc1NS(=O)(=O)c1cccc(C(=O)N/N=C/c2ccc([N+](=O)[O-])o2)c1	8	9	-86	-55	21	86*
CCCSc1ccc([C@@H]2[C@H]3C(=O)N(C)C(=O)[C@H]3[C@]3(C(=O)OC)CCCN23)cc1OC	-14	2	-4	85*	8	9
O=C(CN1C(=O)CC(c2ccco2)Sc2ccccc21)NCC1CCCO1 (centres undefined)	-6	7	7	-3	·	-3
COc1cc(OC)c(OC)cc1CNC(=O)c1cccc(S(=O)(=O)N2CCc3ccccc3C2)c1	51*	81*	-32	26	9	26
COc1ccc(CCNC(=O)C2COc3ccccc3O2)cc1OC (centres undefined)	12	93*	·	-1	-20	0
COc1ccc2c(c1)-c1c(ssc1=S)C(C)(C)N2	50*	92*	1	45*	·	1
O=C(Nc1cc(F)ccc1F)N1C[C@H]2[C@@H](c3ccccc31)[C@H](CO)N2CC1CCCC1	·	·	·	·	4	·
O=C(Nc1cc(F)ccc1F)N[C@H]1CC[C@@H](CCn2cc(C3CC3)nn2)O[C@@H]1CO	·	·	·	·	-7	·
OC(CNCCc1ccc(C(F)(F)F)cc1)COc1cccc2ccccc12 (centres undefined)	5	4	-7	0	2	10
CCOC(=O)c1cnn2c(C)cc(-c3ccc(F)cc3)nc12	-42	-7	91*	-4	-33	-86
CC(=O)N1CC2(C1)[C@H](c1ccc(-c3ccc(F)cc3)cc1)[C@H](CO)N2C(C)=O	·	·	·	·	-4	·
COc1ccc(NC(=O)N[C@@H]2CC[C@H](CCNS(=O)(=O)c3ccccc3F)O[C@@H]2CO)cc1	·	·	·	·	2	·
O=C(O)c1ccccc1N=Cc1c(O)n(-c2nccs2)c(=O)c2ccccc12	43	22	-14	16	15	20
Nc1nc(NCCc2ccccc2)nc(NCc2ccccc2)c1[N+](=O)[O-]	22	35	19	-28	-25	-20
COc1ccc2c(c1)OC(=O)CC2c1cc(OC)c(OC)c(OC)c1 (centres undefined)	7	15	-5	89*	24	6
Cc1nc([N+](=O)[O-])c(Sc2nc3ccc([N+](=O)[O-])cc3[nH]2)n1Cc1ccccc1	34	80*	10	2	25	-6
O=C1OCCC1Sc1nnc(-c2ccc(Cl)cc2Cl)o1 (centres undefined)	52*	83*	-40	50*	74*	40
Cc1cccc(-c2nc(CSc3nc4c(c(=O)[nH]3)CCC4)c(C)o2)c1	51*	49	-10	22	18	9
COc1ccc(C(c2c(C)n(C)n(-c3ccccc3)c2=O)c2c(C)n(C)n(-c3ccccc3)c2=O)c(OC)c1OC	-2	-6	-27	80*	-3	24
Cc1ccc(-n2cc(CNCCCn3cccn3)c(-c3cccc(C)c3)n2)cc1	-7	-22	-79	5	-9	79*
Cc1cc(C2=NNC(=NCCc3ccccc3)SC2)c(C)n1-c1c(C)n(C)n(-c2ccccc2)c1=O	-2	57*	0	2	13	0
CC(=O)N(C)C[C@@H]1Oc2ncc(C#Cc3ccncc3)cc2C(=O)N([C@@H](C)CO)C[C@H]1C	·	·	·	·	15	·
N#Cc1ccc(CSc2nnc(-c3ccccc3)n2Cc2ccco2)cc1	-27	3	-2	0	·	4
Cc1ccc(Nc2nc3nonc3[nH]c2=O)cc1Cl	41	59*	6	1	37	-7
O=C(C[C@H]1CC[C@H](NC(=O)Cc2cccnc2)[C@H](CO)O1)NCc1ccc2c(c1)OCO2	·	·	·	·	14	·
O=C(NCc1ccc2c(c1)OCO2)c1cnc2ccccn2c1=O	-20	10	-2	-5	-8	0
C[C@@H]1CN([C@H](C)CO)C(=O)Cc2cc(NC(=O)Cn3cnnn3)ccc2O[C@@H]1CN(C)Cc1ccc(C(=O)O)cc1	·	·	·	·	-11	·
COc1ccc2c(C)nc(Nc3nc(-c4ccccc4)cc(=O)[nH]3)nc2c1	58*	63*	-70	-143	?	70*

Screening results deposited in PubChem BioAssay by several laboratories.
